Screening data (PubChem BioAssay)
The list is not random: actives were taken first. Their share in the collection is about 4.6%.
D1 antag – Antagonist of Human D 1 Dopamine Receptor: qHTS; HEK293 TREx D1 cells, calcium flux, dopamine EC80; active compounds read low; activity change, negative = inhibition, % at 10 µM; D(1A) dopamine receptor (Homo sapiens), P21728; 360,000 tested, 3.2% active; in the data active = activity change below about -30%; note: % is set by controls: 0 for no effect and ±100 for the full control effect
Target sequence (P21728 whole entry, looked up): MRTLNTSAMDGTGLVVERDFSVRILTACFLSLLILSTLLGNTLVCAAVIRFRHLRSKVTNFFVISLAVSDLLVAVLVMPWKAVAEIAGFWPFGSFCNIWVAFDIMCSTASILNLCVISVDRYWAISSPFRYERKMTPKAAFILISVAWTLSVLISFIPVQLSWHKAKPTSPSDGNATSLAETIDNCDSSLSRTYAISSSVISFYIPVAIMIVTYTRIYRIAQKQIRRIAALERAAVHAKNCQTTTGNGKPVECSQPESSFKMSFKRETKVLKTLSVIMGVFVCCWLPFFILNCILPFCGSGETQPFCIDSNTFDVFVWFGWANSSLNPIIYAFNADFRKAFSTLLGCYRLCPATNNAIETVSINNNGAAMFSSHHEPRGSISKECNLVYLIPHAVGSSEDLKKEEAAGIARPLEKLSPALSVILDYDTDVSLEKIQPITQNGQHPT
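Using tetracycline-induced force-coupled D1 Hek293 cells and a calcium dye, signals were followed for 180 s after compound, then for 180 s after EC80 dopamine, to detect inhibitors.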
D1 potentiator – Potentiators of Human D1 Dopamine Receptor: qHTS. D(1A) dopamine receptor (Homo sapiens), P21728. HEK293 TREx D1 cells, calcium flux, dopamine EC20 potentiation. potentiation, % at 10 µM. 360,000 tested, 0.036% active; in the data active = potentiation above about 30%; note: 0% is about no effect
TRHR ag – qHTS for Small Molecule Agonists and Allosteric Enhancers of Human TRH Receptor: Primary Screen for Agonists. TRHR cells, calcium flux fluo-8, FDSS agonist mode. 360,000 tested, 0.18% active. activation, % at 2 µM. Thyrotropin-releasing hormone receptor (Homo sapiens), P34981; note: 0% is about no effect
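TRHR-expressing cells, plated overnight in medium with 10% serum, were loaded with fluo-8 calcium dye at room temperature. After a 10 s baseline, library compound was pin-added and calcium release was recorded kinetically (ex 480/em 530) as agonist response.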
D1 agonist – Allosteric Agonists of the Human D1 Dopamine Receptor: qHTS. D(1A) dopamine receptor (Homo sapiens), P21728. activation, % at 2 µM. 360,000 tested, 1% active. HEK293 T-REx D1 cells, calcium flux, agonist mode; note: 0% is about no effect
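Agonism was scored from calcium flux recorded over 180 s (1 read/s) after pintool compound addition, following a 10-cycle baseline. Cells were inducible force-coupled HEK293 TREx D1, plated overnight at 30 C and loaded with no-wash calcium dye.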
TRHR PAM – qHTS for Small Molecule Agonists and Allosteric Enhancers of Human TRH Receptor: Primary Screen for Enhancers; Thyrotropin-releasing hormone receptor (Homo sapiens), P34981; TRHR cells, fluo-8 calcium fluorescence, EC20 TRH enhancement; enhancement, % at 2 µM; 360,000 tested, 0.66% active; AID 493056, 2011; in the data active = enhancement above about 30%; note: 0% is about no effect
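Enhancer read-out: after compound pinning and an initial kinetic agonist-mode read, an EC20 of TRH (10 nM final) was injected and fluo-8 calcium signal (Ex 480/Em 530) followed at 1 s/cycle for 100 cycles in TRHR-expressing cells.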
The depositor's hits bear a star; nt = not tested or not shown. Cut-off read from the data, not from the text of the source, unless noted: active = activation above about 30%; inactive = the rest.

SMILES	D1 antag	D1 potentiator	TRHR ag	D1 agonist	TRHR PAM
Cc1cc(C)cc(C(=O)Nc2ccc(-c3nc4ncccc4o3)cc2)c1	-5	1	-1	2	15
CCCN1C(=O)/C(=C\C=C2/C=CN(CC)c3ccccc32)SC1=S	2	-1	0	1	2
COc1ccc(-c2csc(C)n2)cc1	-1	-9	0	0	-1
CCCN1CCN(CCCNC(=O)c2ccc3c(c2)sc2nc(-c4ccc(C)cc4)cn23)CC1	-30*	-2	0	2	1
Cc1ccc(S(=O)(=O)N(C)Cc2nc(-c3ccc(Br)cc3)no2)cc1	-36*	-8	2	16	-8
Cc1ccc(-c2ccc(SCC(=O)c3ccccc3)nn2)cc1	-17	-4	1	5	1
Cc1ccc(S(=O)(=O)N(C)C)cc1NC(=O)CSc1nnnn1-c1ccc(O)cc1	-8	-1	2	3	1
Clc1ccc(Cn2c(-c3cccnc3Cl)nc3ccccc32)cc1	-45*	-7	1	2	-4
CC(=O)Nc1ccc(/C=C(\C#N)C(=O)NCc2ccccc2)cc1	-7	-2	0	0	-1
O=C(NCc1ccc2c(c1)OCO2)c1ccc(CSCc2ccc(Cl)cc2)o1	-34*	-2	1	17	1
Cc1ccc(C(C)C)c(OCCCn2c(=O)oc3ccccc32)c1	5	-2	3	33*	1
CCOC(=O)Cc1csc(NC(=O)c2ccc(Br)s2)n1	-36*	-7	0	6	-5
CCN1C(=O)/C(=C/c2cnn(C)c2C)SC1=S	-32*	4	1	2	-5
Cc1ccc(NS(=O)(=O)c2ccc(C(=O)NCC(c3ccco3)N(C)C)cc2)cc1 (stereo unspecified)	-31*	-7	5	53*	6
CCCCn1cc(S(=O)(=O)c2ccc(OC)cc2)c(=O)c2cc(F)c(F)cc21	-39*	0	-1	-1	3
O=C(NCCc1ccc([N+](=O)[O-])cc1)c1ccccc1	8	1	-2	3	3
c1ccc(SCCOCCN2CCc3ccccc3C2)cc1	-48*	-9	0	3	6
Cc1ccc(C(=O)OCc2cc3ccccc3[nH]c2=O)cc1	6	3	0	1	38*
Cc1ccc(OCCCn2c(-c3ccc(Cl)cc3)nc3ccccc3c2=O)cc1C	0	0	1	2	-5
COc1ccc(C=O)cc1Cn1cnc2c(cnn2C)c1=O	-36*	1	1	1	4
CN(C)C(CNC(=O)c1ccc(NS(=O)(=O)c2ccc(F)cc2)cc1)c1ccco1 (stereo unspecified)	-7	2	0	2	3
CCOCc1c(C(=O)NCc2ccccc2CN2CCCC2)oc2ccccc12	-30*	-6	-1	1	10
Cc1cccc(-c2nn3c(=O)cc(CN4CCN(C(=O)c5ccccc5Br)CC4)nc3s2)c1	-34*	-5	0	0	2
CC(=O)c1ccc(S(=O)(=O)N2CCN(C(=O)CSc3ccc(C)c(C)c3)CC2)cc1	-34*	-8	-2	10	-2
Cc1ccc(NS(=O)(=O)c2ccc(C(=O)NCc3ccccn3)cc2)cc1	-30	-8	6	40*	-1
SMILES	D1 antag	D1 potentiator	TRHR ag	D1 agonist	TRHR PAM
Clc1ccc(Cn2nnc(-c3ccc(CN4CCOCC4)cc3)n2)cc1	4	-4	-1	9	-5
COC(=O)c1ccccc1NC(=O)c1nc(-c2ccc(Cl)cc2)n2c1CCCCC2	-10	-4	1	0	35*
COCCn1c(=N)c(C(=O)NC2CCCC2)cc2c(=O)n3cc(C)ccc3nc21	8	0	0	2	1
COc1ccccc1Nc1c2ccccc2nc2ccccc12	-52*	-6	0	3	0
Cc1ccc(-c2nc(CCNC(=O)C(=O)Nc3ccc(C)c(Cl)c3)cs2)cc1	-25	-5	0	0	12
O=C(CCl)Nc1ccccc1C(=O)NCc1ccccc1	-18	-7	0	3	34*
Cc1cc(C)cc(-n2ccnc2SCC(=O)Nc2ccc(C)cc2C)c1	-18	2	0	7	-5
CCC(CC)NC(=O)CSc1ccc(S(=O)(=O)N2CCCCC2)cn1	0	2	-1	0	-3
CN(CC(=O)NCc1ccccc1)Cc1ccc(Cl)cc1	3	-1	-1	0	33*
CCc1ccc(NC(=O)Cn2c(=O)n(Cc3ccco3)c(=O)c3oc4ccccc4c32)cc1	4	-4	1	1	-4
CC(C)Cc1ccc(C(C)C(=O)Nc2ccc(O)cc2)cc1 (stereo unspecified)	-68*	5	14	83*	-11
O=C(NCCN1CCOCC1)C(=O)c1c[nH]c2ccccc12	-52*	1	0	2	2
Cc1[nH]c(=O)nc(SCc2ccc(Cl)c(Cl)c2)c1C#N	-11	-6	0	3	-2
CCOc1ccc(-n2c(C)cc(/C=N/NC(=O)C(N)=O)c2C)cc1	nt	-5	-1	-2	4
COc1cc(C(=O)NCC(c2cccs2)S(=O)(=O)c2ccc(F)cc2)cc(OC)c1OC (stereo unspecified)	nt	4	-1	-4	10
COc1ccccc1N/C=C/C(=C(C#N)C#N)N(C)C	-4	-5	-1	1	-2
CCN(c1cccc(C)c1)S(=O)(=O)c1ccc(-c2cc(C)no2)s1	-25	-3	1	17	-1
CC(=O)Nc1nonc1-c1nnc(SCC(=O)Nc2ccc(C)c(Cl)c2)n1-c1ccccc1	3	0	0	-1	-1
O=C(CN1C(=O)COc2ccc(S(=O)(=O)N3CCCCCC3)cc21)NCCc1ccccc1	-2	20	0	2	5
Cc1ccc(-c2noc(CCC(=O)NCC3CCN(Cc4cccc(C)c4)CC3)n2)cc1	-24	-10	4	51*	6
Cc1cc2c(s1)c1cnn(Cc3ccc(OC(F)F)cc3)c(=O)c1n2C	-3	0	0	0	1
O=C(CCCN1C(=O)/C(=C\c2cccs2)SC1=S)Nc1ccc(C(=O)O)cc1	12	-2	3	3	7
Cn1c2c(c(=O)n(C)c1=O)C(C(F)(F)F)(C(F)(F)F)N=C(CCC1CCCCC1)N2	-52*	-8	2	18	-4
